Results filed as inconclusive are left out. The source made the active and inactive calls. Unless noted, calls follow the shape of the dose curve; as a rule, active = well fitted curve in the direction sought with a large enough effect in the repeat runs; inconclusive = weak or mixed curves; inactive = no such curve, though single readings can be large; an effect the other way counts as inactive or inconclusive.
Tests used:
[1] = qHTS assay to identify small molecule antagonists of the estrogen receptor alpha (ER-alpha) signaling pathway using the BG1 cell line in the presence of 0.1 nM 17-beta-estradiol - cell viability counter screen (AID 1259241); also: nearly all actives have a fitted effect of over 40% in size
Summary of the method: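 Measures cytotoxicity alongside the ER-alpha antagonist readout: VM7Luc4E2 cells, charcoal-stripped serum, 0.1 nM 17beta-estradiol final, 22 hr compound incubation at 37C, CellTiter-Fluor fluorescence.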

[2] = qHTS assay to identify small molecule antagonists of the androgen receptor (AR) signaling pathway using the MDA cell line in the presence of 0.5 nM R1881 - cell viability counter screen (AID 1259242); also: nearly all actives have a fitted effect of over 45% in size
Summary of the method: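 Steps: plate MDA-kb2 cells, rest 5 hr at 37C without CO2; pin in compounds in DMSO; add R1881 to 0.5 nM final; incubate 16 hr; add CellTiter-Fluor, 30 min; read fluorescence.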

[3] = target: Estrogen receptor (Homo sapiens) (UniProt P03372); assay: qHTS assay to identify small molecule antagonists of the estrogen receptor alpha (ER-alpha) signaling pathway using the BG1 cell line in the presence of 0.1 nM 17-beta-estradiol (AID 1259244); also: nearly all actives have a fitted effect of over 50% in size
Summary of the method: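 Antagonist mode: compounds in DMSO are pinned onto VM7Luc4E2 reporter cells, 0.1 nM final 17beta-estradiol is added, and after 22 h at 37C luciferase luminescence is measured with ONE-Glo.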

[4] = qHTS assay to identify small molecule HDAC inhibitors (AID 1259364);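 also: wild-type HCT-116 cells with endogenous class I/II HDAC activity; top concentration of the series differs between compounds; nearly all actives have a fitted effect of over 45% in size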
Summary of the method: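 Cells (HCT-116, wild type) are seeded at 1,500 per well, incubated overnight, treated with compound in DMSO for 2 hr, then developed with HDAC-Glo I/II reagent for 30 min at room temperature.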

[5] = qHTS assay to identify small molecule HDAC inhibitors - cell viability counter screen (AID 1259365); also: series mostly up to about 92 µM; nearly all actives have a fitted effect of over 50% in size
Summary of the method: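 Following a 2hr exposure of overnight-plated wild-type HCT-116 cells to DMSO-delivered compounds, CellTiter-Glo was added and luminescence recorded after 30min at room temperature.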

[6] = qHTS assay to identify small molecule agonists of the sonic hedgehog signaling (Shh) pathway - cell viability counter screen (AID 1259366); also: nearly all actives have a fitted effect of over 50% in size
Summary of the method: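 After a 4hr attachment at 37C, NIH/3T3 cells bearing an integrated Gli1-driven luciferase reporter were dosed with compounds. Treatment lasted 24hr, with the final hour including CellTiter-Fluor for a fluorescence viability measurement.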

[7] = qHTS assay to identify small molecule antagonists of the sonic hedgehog signaling (Shh) pathway - cell viability counter screen (AID 1259367); also: nearly all actives have a fitted effect of over 55% in size
Summary of the method: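 CellTiter-Fluor signal in conditioned medium-stimulated 3T3 Gli1-Luc cells, 23 hr compound exposure, 37C.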

[8] = qHTS assay to identify small molecule agonists of the sonic hedgehog signaling (Shh) pathway (AID 1259368; calls by dose curve;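 also: NIH/3T3-derived 3T3Gli1-Luc cells carrying a stable Gli1-driven firefly luciferase reporter; series mostly up to about 92 µM; nearly all actives have a fitted effect of over 15% in size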)
Summary of the method: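 Cells of a mouse NIH/3T3 clone stably expressing luciferase under the Gli1 transcriptional response element are exposed to test chemicals for 24 hr at 37 C. Pathway activation is detected as a rise in luminescence.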

[9] = qHTS assay to identify small molecule antagonists of the sonic hedgehog signaling (Shh) pathway (AID 1259369; calls by dose curve; also: nearly all actives have a fitted effect of over 45% in size)
Summary of the method: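 Cells are plated and held 4hr at 37 C, compounds (DMSO) are pinned in, conditioned medium is added to stimulate the pathway, and after 24hr luciferase reagent is added for 30min before luminescence is read.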

[10] = qHTS assay to identify small molecule agonists of the androgen receptor (AR) signaling pathway in the presence of an antagonist - cell viability counter screen (AID 1259379);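 also: MDA-kb2 human breast cancer cells carrying an MMTV luciferase reporter; series mostly up to about 92 µM; nearly all actives have a fitted effect of over 25% in size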
Summary of the method: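 Cytotoxicity is assessed by CellTiter-Fluor in MDA-kb2 cells carrying an MMTV-driven luciferase reporter. Cells receive 3.0uM nilutamide plus compounds at 15 concentrations and incubate 16 hr at 37C without CO2 before fluorescence reading.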

[11] = qHTS assay to identify small molecule agonists of the estrogen receptor beta (ER-beta) signaling pathway - cell viability counter screen (AID 1259380); also: nearly all actives have a fitted effect of over 30% in size
Summary of the method: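 Cytotoxicity is measured in parallel with the reporter screen: after 16 hr compound exposure at 37C and a 2 hr LiveBLAzer step, CellTiter-Glo is added to the same ER-beta-UAS-bla HEK293T wells and luminescence read after 30 min.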

[12] = qHTS assay to identify small molecule antagonists of the estrogen receptor beta (ER-beta) signaling pathway - cell viability counter screen (AID 1259382);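 also: HEK293T cells carrying ER-beta-UAS-bla reporter stimulated with estradiol; series mostly up to about 92 µM; nearly all actives have a fitted effect of over 55% in size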
Summary of the method: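 Cytotoxicity counter screen multiplexed with the beta-lactamase antagonist assay: GripTite HEK293T ER-beta-bla cells were treated 16 hr with test chemicals in the presence of 1nM 17-beta-estradiol, and viability was measured by CellTiter-Glo.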

[13] = target: Estrogen receptor (Homo sapiens) (UniProt P03372); assay: qHTS assay to identify small molecule agonists of the estrogen receptor alpha (ER-alpha) signaling pathway in the presence of an antagonist (AID 1259383; calls by dose curve; also: top concentration of the series differs between compounds; nearly all actives have a fitted effect of over 15% in size)
Summary of the method: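 Agonist-mode confirmation in the presence of the ER antagonist ICI-182,780 at 10.0nM final. Breast-derived VM7Luc4E2 reporter cells were exposed to compounds for 22hr, and ERE-driven luciferase was quantified by luminescence.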

[14] = qHTS assay to identify small molecule agonists or antagonists of the thyroid stimulating hormone receptor (TSHR) signaling pathway - wild type cell line counter screen (AID 1259384; calls by dose curve)
Summary of the method: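 Counter screen in untransfected Hek293: compounds (15-point titration, triplicate) plus phosphodiesterase inhibitor Ro20-1724 added after 18 h plating; 30 min RT. Intracellular cAMP via competitive d2/cryptate immunoassay, 1 h incubation.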

[15] = target: Thyrotropin receptor (Homo sapiens) (UniProt P16473); assay: qHTS assay to identify small molecule antagonists of the thyroid stimulating hormone receptor (TSHR) signaling pathway (AID 1259385; calls by dose curve; also: nearly all actives have a fitted effect of over 20% in size)
Summary of the method: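 Antagonist mode: compound-treated TSHR-expressing HEK293 cells were stimulated with 1.5 ng/mL TSH (final) in presence of Ro20-1724 for 30 min at RT. HTRF cAMP detection after 1 h; each compound tested at 15 concentrations, triplicate.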

[16] = target: Estrogen receptor beta (Homo sapiens) (UniProt Q92731); assay: qHTS assay to identify small molecule agonists of the estrogen receptor beta (ER-beta) signaling pathway (AID 1259377; active = well fitted activation curve with a large enough effect in the signal ratio in the repeat runs, not every such curve was filed as active; the % refers to the signal ratio)
Summary of the method: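 In HEK293T cells bearing a UAS-beta-lactamase reporter under ER-beta control, DMSO-delivered compounds were incubated for 16 hr at 37C. Activity was detected as fluorescence 2 hours after LiveBLAzer B/G FRET substrate addition.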

[17] = target: Estrogen receptor beta (Homo sapiens) (UniProt Q92731); assay: qHTS assay to identify small molecule antagonists of the estrogen receptor beta (ER-beta) signaling pathway (AID 1259378; active = well fitted inhibition curve with a large enough effect in the signal ratio in the repeat runs, not every such curve was filed as active; the % refers to the signal ratio)
Summary of the method: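 Antagonist mode: compounds added to beta-lactamase reporter HEK293T ER-beta-UAS cells stimulated with E2 (1nM final), 16 hr at 37C. LiveBLAzer B/G FRET substrate, 2 hours room temperature, fluorescence read-out.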

[18] = qHTS assay to identify small molecule phospholipidosis (PLD) inducers (AID 1259344; active = well fitted curve in the direction sought with a large enough effect; an effect the other way counts as inactive or inconclusive)
Summary of the method: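 Accumulated phospholipid, stained red by LipidTOX during 24 h compound treatment of HepG2 cells at 37 C, is quantified from images as pit number and intensity, normalised per cell using Hoechst-stained nuclei.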

Measured: Potency

Estrogen receptor (Homo sapiens), sequence (P03372 whole entry, looked up): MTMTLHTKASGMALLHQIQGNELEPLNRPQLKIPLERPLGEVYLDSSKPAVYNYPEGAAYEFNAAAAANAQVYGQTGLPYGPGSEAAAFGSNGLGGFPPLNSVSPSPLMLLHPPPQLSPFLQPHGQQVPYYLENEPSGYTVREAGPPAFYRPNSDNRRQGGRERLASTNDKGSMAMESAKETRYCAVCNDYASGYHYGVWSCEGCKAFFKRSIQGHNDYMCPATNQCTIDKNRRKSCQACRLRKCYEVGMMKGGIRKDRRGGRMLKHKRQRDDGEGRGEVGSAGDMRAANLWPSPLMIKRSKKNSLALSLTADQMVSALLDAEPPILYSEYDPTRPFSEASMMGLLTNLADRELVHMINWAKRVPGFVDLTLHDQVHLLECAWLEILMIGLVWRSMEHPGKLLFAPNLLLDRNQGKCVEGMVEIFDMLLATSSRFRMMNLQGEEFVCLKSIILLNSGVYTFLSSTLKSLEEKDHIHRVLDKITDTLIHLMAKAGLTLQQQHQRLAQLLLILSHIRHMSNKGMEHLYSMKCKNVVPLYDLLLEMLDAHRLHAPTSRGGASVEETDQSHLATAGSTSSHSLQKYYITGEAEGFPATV
Thyrotropin receptor (Homo sapiens), sequence (P16473 whole entry, looked up): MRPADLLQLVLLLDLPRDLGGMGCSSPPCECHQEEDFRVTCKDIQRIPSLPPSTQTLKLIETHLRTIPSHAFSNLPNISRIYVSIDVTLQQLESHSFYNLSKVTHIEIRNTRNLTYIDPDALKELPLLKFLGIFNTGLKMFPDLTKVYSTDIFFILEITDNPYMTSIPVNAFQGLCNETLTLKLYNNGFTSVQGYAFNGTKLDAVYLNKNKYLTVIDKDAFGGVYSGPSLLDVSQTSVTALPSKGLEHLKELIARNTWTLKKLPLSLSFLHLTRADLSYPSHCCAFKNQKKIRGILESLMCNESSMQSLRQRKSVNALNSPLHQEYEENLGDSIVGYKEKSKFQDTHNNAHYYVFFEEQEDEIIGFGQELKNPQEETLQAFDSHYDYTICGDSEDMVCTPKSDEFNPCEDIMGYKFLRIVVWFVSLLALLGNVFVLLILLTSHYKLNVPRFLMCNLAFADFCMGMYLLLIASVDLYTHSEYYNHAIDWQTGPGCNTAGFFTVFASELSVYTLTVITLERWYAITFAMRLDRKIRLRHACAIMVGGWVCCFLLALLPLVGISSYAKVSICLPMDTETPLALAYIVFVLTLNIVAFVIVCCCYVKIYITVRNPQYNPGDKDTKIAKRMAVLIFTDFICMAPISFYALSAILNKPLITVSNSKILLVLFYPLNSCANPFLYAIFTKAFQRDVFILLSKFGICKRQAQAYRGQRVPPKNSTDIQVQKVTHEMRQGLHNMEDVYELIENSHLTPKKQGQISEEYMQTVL
Estrogen receptor beta (Homo sapiens), sequence (Q92731 whole entry, looked up): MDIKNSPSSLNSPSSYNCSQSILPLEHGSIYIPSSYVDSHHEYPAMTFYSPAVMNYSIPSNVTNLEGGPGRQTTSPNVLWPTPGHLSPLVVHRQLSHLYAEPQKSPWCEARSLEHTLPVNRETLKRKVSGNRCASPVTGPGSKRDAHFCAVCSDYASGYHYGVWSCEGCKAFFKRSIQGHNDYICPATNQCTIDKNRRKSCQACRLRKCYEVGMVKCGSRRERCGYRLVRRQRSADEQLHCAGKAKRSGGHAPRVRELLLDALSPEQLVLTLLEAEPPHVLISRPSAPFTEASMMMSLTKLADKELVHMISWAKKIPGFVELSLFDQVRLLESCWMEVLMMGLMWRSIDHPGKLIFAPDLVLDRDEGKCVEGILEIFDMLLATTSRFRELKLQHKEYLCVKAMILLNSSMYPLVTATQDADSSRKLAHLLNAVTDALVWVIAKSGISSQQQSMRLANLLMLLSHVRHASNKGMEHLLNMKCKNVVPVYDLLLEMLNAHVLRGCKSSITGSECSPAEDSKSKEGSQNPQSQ

CCOC(=O)C1=NN(c2ccccc2)C(=O)C1
not listed: [16] | [17] | [18]
inactive: all other assays above

CCOC(=O)CC(=O)c1cc(F)c(Cl)nc1Cl
not listed: [12] | [13] | [14] | [15] | [18]
inactive: all other assays above

O=C1CCCCCO1
not listed: [16] | [18]
inactive: all other assays above

N#CCCNCCC#N
not listed: [14] | [15] | [16] | [17] | [18]
inactive: all other assays above

CC(C)NCC(O)COc1ccc(CC(N)=O)cc1 (stereo unspecified)
not listed: [16] | [17] | [18]
inactive: all other assays above

CCCCC(CC)COCCCN (stereo unspecified)
not listed: [11] | [12] | [16] | [17] | [18]
inactive: all other assays above

CCN(CC)CCNC(C(=O)OCCC(C)C)c1ccccc1 (stereo unspecified)
not listed: [4] | [5] | [8] | [11] | [12] | [16]
inactive: all other assays above

CC1=CC(=O)/C(=C(/C)O)C(=O)O1
not listed: [18]
inactive: all other assays above

Cc1ccc(C(N)=O)cc1N
not listed: [18]
inactive: all other assays above

— PubChem BioAssay (Tox21)
